{"source": "PubChem BioAssay AID488969", "about": "(Vanderbilt High Throughput Screening Facility, 2010)", "note": "In all, about 110,000 compounds were measured (“z-score”: median about -0.1, highest 2% from about 2 on). The entries come from a sample that favours the highest values as a whole. The source made the active and inactive calls.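 The calls were made as follows: active = z-score in the third read window above 3 or below -3; inactive = the rest.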"}
{"molecular_target": "Metabotropic glutamate receptor 8 (Rattus norvegicus) (UniProt P70579)", "sequence (P70579 whole entry, looked up)": "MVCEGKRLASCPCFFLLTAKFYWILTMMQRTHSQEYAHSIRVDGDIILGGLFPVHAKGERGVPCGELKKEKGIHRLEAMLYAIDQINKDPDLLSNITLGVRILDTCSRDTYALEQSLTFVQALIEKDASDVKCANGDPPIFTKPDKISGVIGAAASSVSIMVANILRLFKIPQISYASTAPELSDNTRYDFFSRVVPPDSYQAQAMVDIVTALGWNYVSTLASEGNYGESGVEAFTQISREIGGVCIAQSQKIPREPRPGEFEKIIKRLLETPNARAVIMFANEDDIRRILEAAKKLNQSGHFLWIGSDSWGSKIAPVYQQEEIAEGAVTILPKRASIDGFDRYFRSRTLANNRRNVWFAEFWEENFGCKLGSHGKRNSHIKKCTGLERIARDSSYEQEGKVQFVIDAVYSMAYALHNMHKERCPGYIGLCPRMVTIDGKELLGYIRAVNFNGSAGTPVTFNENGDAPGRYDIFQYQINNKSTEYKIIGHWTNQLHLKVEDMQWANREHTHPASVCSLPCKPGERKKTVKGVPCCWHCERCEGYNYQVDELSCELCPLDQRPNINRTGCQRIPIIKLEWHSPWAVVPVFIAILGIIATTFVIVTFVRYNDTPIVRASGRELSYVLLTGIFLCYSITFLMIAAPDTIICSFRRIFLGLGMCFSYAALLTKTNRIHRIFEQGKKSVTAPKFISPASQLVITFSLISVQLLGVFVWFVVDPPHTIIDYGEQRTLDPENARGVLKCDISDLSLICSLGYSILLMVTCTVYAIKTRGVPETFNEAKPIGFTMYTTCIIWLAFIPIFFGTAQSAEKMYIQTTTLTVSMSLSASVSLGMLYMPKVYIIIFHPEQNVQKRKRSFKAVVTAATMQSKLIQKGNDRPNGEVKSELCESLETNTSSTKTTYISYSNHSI", "assay": "mGluR8 Gi/Go-coupled signaling modulation – cell-based, rat, thallium flux, HTS, primary screen (AID 488969)", "conditions": "HEK293 rat mGluR8, GIRK (G protein-gated inwardly rectifying potassium channel) thallium flux, FluoZin2; at 10 µM; stronger effect = higher value; submaximal glutamate (EC20) added with thallium"}
{"smiles": "COc1ccc(C(CCNCc2ccccc2)c2ccc(F)cc2)cc1", "note": "(configuration not stated)", "z-score": 1.8}
{"smiles": "COc1cc(NC(=O)CN(C)S(=O)(=O)c2ccc3c(c2)CCC(=O)N3)cc(OC)c1", "z-score": -0.176}
{"smiles": "Cc1ccc(C(=O)NNC(=O)c2cccnc2SCc2cccc([N+](=O)[O-])c2)cc1", "z-score": -0.0883}
{"smiles": "CN(C)C(=O)CSc1cccc2cccnc12", "z-score": "7 (active)"}
{"smiles": "COC(=O)NNC(=O)c1ccc(Cl)cc1Cl", "z-score": -0.27}
{"smiles": "CN(CCc1ccccn1)S(=O)(=O)c1ccccc1F", "z-score": 0.185}
{"smiles": "CCn1c(O)c(N=NC2=NC(=O)CS2)c2cc(C)ccc21", "z-score": 2.24}
{"smiles": "COc1ccc(OCC(=O)NC(=S)Nc2ccc(N3CCOCC3)c(Cl)c2)cc1", "z-score": 2.19}
{"smiles": "Fc1ccc(NC(=S)Nc2cccc(Cl)c2)cc1", "z-score": 1.26}
{"smiles": "Cc1cc(N2CCOCC2)nc2ccccc12", "z-score": -0.0968}
{"smiles": "Cc1cc(=O)[nH]c(SCC(=O)N2CCCc3ccccc32)n1", "z-score": 0.265}
{"smiles": "CC(C)CC(NC(=O)c1ccc(Cl)cc1Cl)C(=O)O", "note": "(configuration not stated)", "z-score": -0.413}
{"smiles": "COc1ccc(CNC(=O)c2c(C)nc3ccccn23)cc1", "z-score": -0.0334}
{"smiles": "C=CCn1c(SCC(=O)NC)nc2sc3c(c2c1=O)CCC3", "z-score": -0.523}
{"smiles": "O=C(CCc1ccccc1)Nc1nnc(-c2cccs2)o1", "z-score": 0.129}
{"smiles": "CC(=O)NNc1nc(-c2ccc(NC(C)=O)cc2)cs1", "z-score": -0.0151}
{"smiles": "FC(F)(F)c1ccccc1NC(=S)N1CCN(c2ncccn2)CC1", "z-score": -0.0651}
{"smiles": "Cc1c(C(=O)Nc2ccccc2)cn2c(nc3ccccc32)c1C#N", "z-score": -0.348}
{"smiles": "O=c1c2c(nc3c(-c4cccc5ccccc45)c[nH]n13)CCC2", "z-score": -0.52}
{"smiles": "CCN(/C=N/c1sc2c(c1C#N)CCCCC2)CC", "z-score": -0.292}
{"smiles": "COc1ccccc1NC(=O)c1ccc(S(=O)(=O)N(C)C)cc1", "z-score": -0.403}
{"smiles": "CC1CCCC(n2c(=S)[nH]c3ccccc3c2=O)C1C", "note": "(configuration not stated)", "z-score": "9.07 (active)"}
{"smiles": "O=C(COc1ccccc1Cl)NC(=O)NC1CCCC1", "z-score": 0.502}
{"smiles": "O=C(Nc1ccccc1)Nc1nnc(-c2ccccc2)o1", "z-score": -0.193}
{"smiles": "S=c1[nH]c2cc(Cl)ccc2s1", "z-score": "14.9 (active)"}
{"smiles": "O=C(N/N=C/c1ccc(Cl)cc1Cl)Nc1ccccc1", "z-score": -0.276}
{"smiles": "Cc1ccc(NC(=O)/C(=C\\c2ccccc2)NC(=O)/C=C/c2ccccc2)cc1", "z-score": -0.26}
{"smiles": "COC(=O)c1cccc(NC(=O)CSc2nnc(COc3ccccc3)n2C)c1", "z-score": -0.736}
{"smiles": "Brc1ccc2[nH]c3c(N4CCc5ccccc5C4)ncnc3c2c1", "z-score": -0.00372}
{"smiles": "COc1ccc(C(=O)NC(=S)NC(C)C)cc1Br", "z-score": 1.79}
{"smiles": "Cc1nn(-c2ccc(C(F)(F)F)cn2)c(C)c1Oc1ccccc1O", "z-score": 2.25}
{"smiles": "O=C(C1CCN(S(=O)(=O)c2cccnc2)CC1)N1CCN(C2CCCC2)CC1", "z-score": -0.318}
